Rows were chosen to be rich in hits. Some 4.3% of all compounds tested hit in one or more screens of this group.
MazEF act: activators of E. coli MazEF toxin-antitoxin RNase, primary screen, biochemical, fluorescence, uHTS. Endoribonuclease toxin MazF (Escherichia coli (strain K12)), P0AE70. FAM/BHQ RNA-DNA oligo cleavage fluorescence, 5 h. activation, % at 20 µM. hit rate 0.32% among 350,000; in the data active means activation above about 50%
Anthrax LF prot: Bacillus anthracis LF protease inhibitors, primary screen, biochemical, multiplex microsphere, MLPCN library | inhibition, % at 10 µM | Lethal factor (Bacillus anthracis), P15917 | AID 588501, 2011 | multiplex microsphere protease cleavage assay | hit rate 0.12% among 360,000; further: plate controls were buffer without enzyme for full effect and enzyme alone for no effect
Target sequence (P15917 whole entry, looked up): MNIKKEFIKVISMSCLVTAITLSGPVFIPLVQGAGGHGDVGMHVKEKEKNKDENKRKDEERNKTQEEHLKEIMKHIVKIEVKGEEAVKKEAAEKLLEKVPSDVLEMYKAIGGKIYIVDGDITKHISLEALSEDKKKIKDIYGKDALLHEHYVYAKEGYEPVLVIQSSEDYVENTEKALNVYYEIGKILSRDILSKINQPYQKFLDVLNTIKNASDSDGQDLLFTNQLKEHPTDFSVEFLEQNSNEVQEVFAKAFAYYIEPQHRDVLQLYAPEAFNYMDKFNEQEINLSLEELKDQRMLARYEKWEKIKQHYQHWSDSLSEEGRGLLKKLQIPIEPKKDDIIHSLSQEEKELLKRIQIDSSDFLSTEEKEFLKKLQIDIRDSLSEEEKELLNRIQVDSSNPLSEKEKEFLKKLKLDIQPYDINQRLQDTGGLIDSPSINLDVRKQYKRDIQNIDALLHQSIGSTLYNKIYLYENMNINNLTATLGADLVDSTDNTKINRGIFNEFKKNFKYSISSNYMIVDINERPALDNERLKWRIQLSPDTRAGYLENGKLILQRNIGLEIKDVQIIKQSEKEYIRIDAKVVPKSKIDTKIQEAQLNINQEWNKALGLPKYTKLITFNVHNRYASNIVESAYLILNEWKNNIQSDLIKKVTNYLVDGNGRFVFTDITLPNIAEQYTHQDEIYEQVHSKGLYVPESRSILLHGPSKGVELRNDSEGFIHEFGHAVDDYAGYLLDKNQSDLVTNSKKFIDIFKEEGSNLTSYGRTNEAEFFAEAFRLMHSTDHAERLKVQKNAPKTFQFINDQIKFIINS
PfHsp40 rescue: rescue of yeast from PfHsp40 toxicity, primary screen, S. cerevisiae, ATP luminescence; growth rescue, % at 12.5 µM; hit rate 0.68% among 340,000; AID 504582, 2011; S. cerevisiae expressing PfHsp40, growth rescue; in the data active means growth rescue above about 28%, passing the limit was not always enough; inconclusive means no clear call, values can overlap the other calls;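 further: yeast W303a lacking pdr1 and pdr3 grown in galactose medium; growth measured after three days at 30 °C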
BoNT-A LC inh2: BoNT/A light chain protease inhibitors, primary screen, biochemical, flow cytometry, MLPCN library. Botulinum neurotoxin type A light chain protease (Clostridium botulinum A str. ATCC 3502). multiplex microsphere protease substrate cleavage. inhibition, % at 10 µM. hit rate 0.17% among 360,000; further: plate controls were buffer without enzyme for full effect and enzyme alone for no effect
BoNT F protease: BoNT/F light chain protease inhibitors, primary screen, biochemical, flow cytometry, MLPCN library | Multiplex microsphere protease cleavage assay | inhibition, % at 10 µM | Botulinum neurotoxin type F light chain protease (Clostridium botulinum) | hit rate 0.22% among 360,000 | AID 588497, 2011; in the data active means inhibition above about 35%, passing the limit was not always enough; inconclusive means no clear call, values can overlap the other calls; further: plate controls were buffer without enzyme for full effect and enzyme alone for no effect
Bead autofluor: compound fluorescence in toxin protease inhibitor counterscreen. compound autofluorescence counterscreen, microsphere flow cytometry; active compounds read high. fluorescence intensity (concentration not given with the values). hit rate 3.1% among 360,000. AID 624483; in the data active means fluorescence intensity above about 16000; inconclusive means no clear call, values can overlap the other calls
Active calls of the source: *; ? = inconclusive; . = no result shown. Unless noted, no stated cut-off is given here; in the data, active means inhibition above about 30%; inconclusive means no clear call, values can overlap the other calls; inactive means below that.

SMILES | MazEF act | Anthrax LF prot | PfHsp40 rescue | BoNT-A LC inh2 | BoNT F protease | Bead autofluor
CC1CCCC(NC(=O)NC(=O)COC(=O)c2ccc(O)cc2O)C1C (stereo unspecified) | 6 | 3 | 2 | 3 | 0 | 5814
COc1cccc(/C=C/c2ccccn2)c1O | 15 | -18 | 2 | -21 | -84 | 24116*
CCN(CC(=O)Nc1c(F)cccc1F)C(=O)CC1CCCCC1 | 2 | -1 | 1 | 0 | 0 | 3523
O=C(CSC1=NNC(c2ccccn2)S1)Nc1ccc(C(F)(F)F)cc1 (stereo unspecified) | -4 | . | 3 | . | . | .
COc1ccc(-c2ccnc(SCC(=O)c3ccc(OC)c(OC)c3)n2)cc1 | 3 | 0 | 0 | -1 | -11 | 2048
O=c1ncn(-c2ccc(F)cc2)c2ncccc12 | 1 | -3 | -1 | ? | -2 | 20412*
COC(=O)COc1ccc(S(=O)(=O)NCc2cccnc2)cc1C | 12 | 1 | -1 | 6 | 10 | 17503*
CCOC(=O)c1sc(-c2ccc(C(F)(F)F)cc2)nc1O | -19 | 4 | 132* | 0 | -4 | 5129
O=C(CN1C(=O)c2ccccc2C1=O)Nc1nccs1 | 0 | 4 | -1 | 0 | 3 | 5741
C/C(=C\C(=O)c1ccc(C)o1)Nc1ccc2c(c1)OCO2 | 6 | -12 | -1 | -2 | -12 | 23606*
COc1cccc(-c2ccc3nccn3c2)c1 | . | 5 | . | 2 | -1 | 3988
COCCn1c(SCC(=O)N(C(C)C)C(C)C)nnc1-c1cc2ccccc2cc1O | 6 | -3 | -1 | ? | -3 | 23496*
O=C(CNC(=O)c1ccc(Cl)cc1Cl)OC1CCCCC1=O (stereo unspecified) | 0 | -11 | 0 | 0 | -11 | 3674
COCc1nnc(NS(=O)(=O)c2c(C)cc(C)cc2C)s1 | 3 | 0 | 18 | 0 | 0 | 23383*
O=C(/C(=C/c1ccc(Cl)cc1)c1nc2ccccc2[nH]1)c1cccs1 | 1 | -3 | 0 | -2 | -3 | 16724*
Cc1cnn(C2CCN(C)CC2)c1N | -2 | -4 | 0 | -2 | -7 | 16760*
CC(NC(=O)Cn1cnc([N+](=O)[O-])n1)c1ccccc1 (stereo unspecified) | 1 | -3 | -1 | -3 | -56 | 4334
CN(C)S(=O)(=O)N1CCN(S(=O)(=O)c2ccccc2)CC1 | 3 | -7 | 1 | 0 | 2 | 20194*
CC(=O)NC1C(=O)N(CC(C)C)c2ccccc21 (stereo unspecified) | 0 | 1 | 0 | -5 | -4 | 21274*
COc1ccc(NC(C)=O)cc1NC(=O)CSc1nnc(-c2ccncc2)n1C | 1 | -5 | 2 | ? | 1 | 21036*
Cc1cc([N+](=O)[O-])cc2c1NC(=O)C2(O)N1CCOCC1 (stereo unspecified) | 0 | -2 | 0 | 0 | -2 | 2215
CC(=O)NCCn1c(SCC(=O)NCC2CCCO2)nc2ccccc2c1=O (stereo unspecified) | -7 | -2 | -1 | -1 | -4 | 22103*
COc1ccccc1N(CC(=O)NC(C)(C)C)C(=O)Cn1nnc(-c2ccc(C)o2)n1 | -6 | -7 | -2 | 0 | 8 | 9620
COc1ccccc1NC(=O)CC1C(=O)NCCN1C(=O)Nc1ccccc1 (stereo unspecified) | 0 | 3 | 0 | 3 | 5 | 21334*
COC(=O)c1cc(OC)c(OC)cc1NC(=O)CN1CCCCC1 | -4 | -4 | -1 | 0 | -4 | 22761*
SMILES | MazEF act | Anthrax LF prot | PfHsp40 rescue | BoNT-A LC inh2 | BoNT F protease | Bead autofluor
O=C(c1ccc(CS(=O)(=O)Cc2ccc(Cl)cc2)o1)N1CCCC1 | 0 | -5 | 2 | 1 | 1 | 23181*
Cc1ccc(CSc2nc3ccncc3[nH]2)cc1 | 3 | -1 | -3 | 0 | 0 | 5911
CC(Oc1ccc2oc(-c3ccccc3)c(C(=O)O)c2c1)C(=O)O (stereo unspecified) | -1 | -4 | -1 | 0 | -1 | 16623*
C[C@H](O)[C@@H]1C(=O)N2CCc3ccc(-c4ccccc4)cc3[C@@H]2C[C@@H]1N(C)C(=O)c1ccco1 | -12 | 1 | . | 0 | -8 | 3718
COCCN(Cc1cn(C)nc1-c1ccc(Oc2ccccc2)cc1)C(C)C | -14 | -19 | 0 | -7 | ? | 4079
O=C(Nn1c(O)c(C=C2N=c3ccccc3=N2)sc1=S)c1ccc(Cl)cc1 | 2 | 70* | 0 | ? | 58* | 13151
CCn1c(SCC(=O)Nc2cc(C)on2)nnc1-c1ccc(S(=O)(=O)N2CCN(C)CC2)cc1 | 3 | 0 | -1 | 0 | 1 | 24027*
Clc1cccc(Cl)c1/C=C/c1ccn[nH]1 | 0 | 4 | 7 | 2 | -4 | 3015
COc1ccc2occ(C(=O)c3coc4ccc(O)c(CN(C)C)c34)c2c1 | 29 | -1 | 1 | 0 | -3 | 23271*
O=C1[C@H]2[C@@H](c3ccc(Cl)cc3)N3C(=O)N(c4cccc(Cl)c4)C(=O)[C@@]3(Cc3ccccc3)[C@H]2C(=O)N1C1CCCCC1 | -8 | -2 | -1 | 0 | 3 | 2982
C(=N\n1cnnc1)/c1ccccn1 | 6 | 3 | -1 | -1 | -2 | 10185
CCOC(=O)c1c(CN2CCN(c3ccccc3)CC2)oc2ccc(O)cc12 | 0 | -3 | 0 | -1 | -10 | 6019
O=C(Nc1ccc(F)c(F)c1)C1CCCN(S(=O)(=O)c2cnc[nH]2)C1 (stereo unspecified) | 6 | 2 | -1 | -1 | -6 | 5627
COc1ccc(C(=O)/C=C/Nc2cccc(O)c2)cc1 | 5 | -12 | -1 | ? | 1 | 20620*
COc1ccc(OC)c(NC(=O)C2CCN(c3ncccn3)CC2)c1 | 2 | -4 | 0 | 1 | -1 | 19922*
Cc1ccc(S(=O)(=O)Cc2ccc(C(=O)N3CCCC3)o2)cc1 | 3 | -6 | 0 | -1 | -10 | 6159
CCCCNC(=S)N(C)/N=C/c1c(C)[nH]c2ccccc12 | 12 | 5 | -2 | 32* | -29 | 5277
CCN1/C(=C/c2ccc3cc(C)ccc3[n+]2C)Sc2ccc3sccc3c21 | 2 | -55 | 153* | 4 | -136 | 1823
O=C(NCCc1nc2ccccc2[nH]1)c1ccc(Cl)c([N+](=O)[O-])c1 | -2 | -3 | 5 | 0 | 0 | 2453
